# In PubChem BioAssay (EPA / NIEHS):
# Results filed as inconclusive are left out. A structure can be active in one record and inactive in another. The source made the active and inactive calls. How the source made its calls, unless noted: active means hit-call score of the fitted dose curve at least 0.9, where 1 is the maximum; inconclusive means response in the unintended direction; inactive means score below 0.9.
# Columns and labels:
# [1] = CCTE_Deisenroth_5AR_NBTE_donor: CCTE's 5alpha-reductase NanoBRET Target Engagement Assay […], Deisenroth Lab (AID 2284319; active means hit-call score of the fitted dose curve at least 0.9, where 1 is the maximum; inactive means score below 0.9); settings: actives raise or lower the signal
# Procedure, shortened: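 SRD5A2-NanoLuc, HEK293T, 20 h expression. Chemical 10 nM - 29.9 uM, 8 conc, duplicate; 3 h preincubation + 2 h testosterone tracer. Nano-Glo substrate plus extracellular NanoLuc inhibitor; donor lum 460 nm. DMSO baseline, bidirectional fit.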
# [2] = CCTE_Deisenroth_5AR_NBTE_acceptor: CCTE's 5alpha-reductase NanoBRET Target Engagement Assay - Autofluorescence Screen, Deisenroth Lab (AID 2284321; active means hit-call score of the fitted dose curve at least 0.9, where 1 is the maximum; inactive means score below 0.9;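 further: compound fluorescence in the acceptor channel under 460 nm excitation flags autofluorescence artifacts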); settings: actives raise or lower the signal
# Procedure, shortened: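 Acceptor fluorescence intensity was read as an artifact-detection endpoint. Test chemicals at an assumed nominal 100 uM were excited at 460 nm across three independent runs. Activity was fitted bidirectionally against DMSO.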
# SRD5A2 (gene 6716) = test: CCTE_Deisenroth_5AR_NBTE_ratio: CCTE's 5alpha-reductase NanoBRET Target Engagement Assay - Ratio, Deisenroth Lab (AID 2284322; active means hit-call score of the fitted dose curve at least 0.9, where 1 is the maximum; inactive means score below 0.9); settings: actives raise or lower the signal
# Procedure, shortened: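 SRD5A2-NanoLuc HEK293T; cmpd 10 nM-29.9 uM, 3 h preinc + testosterone tracer 2 h; NanoBRET ratio 650/460; bidirectional fit vs DMSO.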
# SERPINA7 (gene 6906) = test: CCTE_GLTED_hTBG: CCTE's human Thyroxine-binding Globulin (TBG) Inhibition Assay, Great Lakes Toxicology and Ecology Division (GLTED) Lab (AID 2284343);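 further: active chemicals lower fluorescence versus DMSO baseline by displacing probe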
# Procedure, shortened: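 Fluorescence (ex 380/em 475) reports ANSA displaced from human TBG after a 2 h incubation with test chemical, without cells. Loss of signal indicates displacement, with DMSO serving as baseline.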
# TTR (gene 7276) = test: CCTE_GLTED_hTTR_0.5uM: CCTE's human Transthyretin (hTTR) Inhibition Assay, with 0.5uM TTR, Great Lakes Toxicology and Ecology Division (GLTED) Lab (AID 2284320; active means hit-call score of the fitted dose curve at least 0.9, where 1 is the maximum; inactive means score below 0.9)
# Procedure, shortened: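 Probe (ANSA) displacement from 0.5 uM human transthyretin was followed by fluorescence (ex 380, em 475) after a 2 h incubation with chemical. Activity was scored as signal loss and fitted positively relative to DMSO.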
# [3] = VALA_TUBHUV_Antagonist_TubuleLength: VALA Sciences human Umbilical Vein Endothelial Tubule Formation (TUBHUV) Antagonism Assay (AID 2284325)
# Procedure, shortened: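 Tubule length was imaged via CD31 immunofluorescence after a further 3-day compound exposure in 10 ng/ml VEGF, following 3-day pre-culture of HUVEC with HDF at 1:3. Vehicle 0.1% DMSO; suramin (100 uM) inhibition control.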
# [4] = VALA_MIGHUV1_ScratchOnly_CellCount: Viability Assessment in the VALA Sciences human Umbilical Vein Endothelial Cell Migration (MIGHUV) Assay, Scratch Wound Inhibited Recovery (AID 2284327)
# Procedure, shortened: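 Hoechst-stained nuclei in the scratch wound were counted by high-content imaging after a 24 h recovery period. Scratched HUVEC monolayers received 6-point concentration series, triplicate, in 0.1% DMSO, fit against DMSO.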
# [5] = VALA_TUBIPS_Antagonist_CellCount: Viability Assessment in the VALA Sciences human iPS-derived Endothelial Tubule Formation (TUBIPS) Antagonism Assay (AID 2284335)
# [6] = VALA_MIGHUV1_ScratchOnly_WoundArea: VALA Sciences human Umbilical Vein Endothelial Cell Migration (MIGHUV) Assay, Area of Scratch Wound Inhibited Recovery (AID 2284336)
# Procedure, shortened: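 Wound area remaining after 24 h recovery imaged by Hoechst nuclear fluorescence in scratched HUVEC cultures, chemicals added within 30 min of scratching across a 6-point series. Gain of signal fitted against 0.1% DMSO; cytochalasin D positive control.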
# [7] = VALA_TUBHUV_Agonist_TubuleLength: VALA Sciences human Umbilical Vein Endothelial Tubule Formation (TUBHUV) Agonism Assay (AID 2284337)
# Procedure, shortened: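 Tubule length quantified by CD31 immunofluorescence imaging after fixation. HUVEC-HDF co-cultures (1:3) pre-grown 3 days with 10 ng/ml VEGF, then dosed 3 days in VEGF medium; 0.1 % DMSO vehicle baseline.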
# [8] = VALA_TUBIPS_Agonist_CellCount: Viability Assessment in the VALA Sciences human iPS-derived Endothelial Tubule Formation (TUBIPS) Agonism Assay (AID 2284338)
# [9] = CCTE_Mundy_HCI_iCellGluta_NOG_NeuriteLength: CCTE's Neurite Outgrowth Assay in iCellGluta cells for Neurite Length, Mundy Lab (AID 2284318)
# Procedure, shortened: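 Automated high-content imaging of betaIII-tubulin (Alexa Fluor-488) and Hoechst-stained cells gave neurite length, normalized to the DMSO baseline.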
# [10] = CCTE_Mundy_HCI_iCellGluta_NOG_NeuronCount: CCTE's Neurite Outgrowth Assay in iCellGluta cells for Neuron Count, Mundy Lab (AID 2284340);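 further: cells fixed about 48 h after compound addition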
# Procedure, shortened: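 Neuron count read by automated high-content imaging of Hoechst 33342 and betaIII-tubulin/Alexa Fluor-488 labelling in human iPSC glutamatergic neurons. Activity fitted relative to DMSO.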
# [11] = CCTE_Mundy_HCI_iCellGluta_NOG_NeuriteCount: CCTE's Neurite Outgrowth Assay in iCellGluta cells for Neurite Count, Mundy Lab (AID 2284342);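 further: chemical exposure about 48 hours starting 2 hours after plating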
# [12] = IUF_NPC1_cytotoxicity_72hr: Cytotoxicity Assessment at 72 hours in the Leibniz Research Institute for Environmental Medicine (IUF) Neural Progenitor Cell Proliferation Assay (NPC1) (AID 2284332);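 further: rising LDH signal means more cytotoxicity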
# Procedure, shortened: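 LDH in supernatant, resazurin→resorufin fluorescence (RFU), 72 h exposure, no re-dosing. Cells: primary hNPC spheres, one per well, EGF+FGF medium, 37C/5% CO2, pH 7.2-7.6. Fit: positive direction vs baseline and dynamic range.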
# [13] = TAMU_PeakParms_SingleDonor1434_Asystole: Texas A&M University (TAMU) 1.5-hr Human Induced Pluripotent Stem Cell (iPSC)-derived Cardiomyocytes Calcium (Ca+2) Flux Assay for Cardiotoxicity: Asystole (quiescence of beating) (AID 2284328)
# Procedure, shortened: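 Human iPSC-derived cardiomyocytes (donor 1434) were exposed to 0.2, 1, 10 and 100 uM compound in 0.5% DMSO for 90 min at 37C. Ca2+-dye fluorescence gave average peak frequency; POD is EC95, a 95% beat-rate drop versus DMSO.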
# IYD (gene 389434) = test: CCTE_GLTED_hIYD: CCTE's human Iodotyrosine Deiodinase (xIYD) Inhibition Assay, Great Lakes Toxicology and Ecology Division (GLTED) Lab (AID 2284317);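 further: cell-free human IYD enzyme made in baculovirus insect cells; iodide freed from monoiodotyrosine measured by cerium arsenite color change at 420 nm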
# Procedure, shortened: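 Cell-free; baculovirus/insect-cell hIYD + MIT substrate + chemical, 3 h. Dowex column cleanup, then Ce4+/As3+ Sandell-Kolthoff read at A420 nm. Triplicate plates; normalized to 3-nitro-L-tyrosine (positive) and DMSO/NaOH (solvent).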
# [14] = CCTE_Deisenroth_H295R-HTRF_384WELL_ESTRADIOL: CCTE's H295R-HTRF Assay Evaluation of Estradiol Concentration, Deisenroth Lab (AID 2284361; active means hit-call score of the fitted dose curve at least 0.9, where 1 is the maximum; inactive means score below 0.9); settings: actives raise or lower the signal
# Procedure, shortened: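 Estradiol secreted into medium by H295R adrenocortical cells, quantified by HTRF after 48 h dosing over a nine-point 0.001 - 100 uM final range; gain or loss versus DMSO. Parallel ATP-luminescence viability readout; n=5 experiments.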
# [15] = CCTE_Deisenroth_H295R-HTRF_384WELL_TESTOSTERONE: CCTE's H295R-HTRF Assay Evaluation of Testosterone Concentration, Deisenroth Lab (AID 2284373; active means hit-call score of the fitted dose curve at least 0.9, where 1 is the maximum; inactive means score below 0.9); settings: actives raise or lower the signal
# Procedure, shortened: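 Secreted testosterone was quantified by HTRF immunoassay of medium from human adrenocortical H295R cells after 48 h chemical exposure at 0.001–100 uM final. Gain or loss was fitted against DMSO. ATP-based viability was read on matched wells, five experimental replicates.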
# [16] = CCTE_Deisenroth_H295R-HTRF_384WELL_CTOX: Cytotoxicity Assessment in CCTE's H295R-HTRF Assay, Deisenroth Lab (AID 2284380)
# Procedure, shortened: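 Luminescent ATP viability readout (CellTiter-Glo 2.0), multiplexed on plates used for hormone sampling, after 48 h chemical exposure. Human H295R cells; final concentrations 0.001–100 uM in nine steps, technical triplicates, five experiments; DMSO baseline.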
smiles,measurement,setting,value
Cc1ccc(N)c(N)c1,outcome,[1],inactive
same,AC50,[2],50 µM (active)
same,AC50,SRD5A2 (gene 6716),22.7 µM (active)
c1ccc(NNc2ccccc2)cc1,AC50,SERPINA7 (gene 6906),39.1 µM (active)
CCNS(=O)(=O)C(F)(F)C(F)(F)C(F)(F)C(F)(F)C(F)(F)C(F)(F)C(F)(F)C(F)(F)F,AC50,TTR (gene 7276),1.54 µM (active)
CO[C@@H]1[C@H](OC(=O)NC(=O)CCl)CC[C@]2(CO2)[C@H]1[C@@]1(C)O[C@@H]1CC=C(C)C,outcome,[3],inactive
same,outcome,[4],inactive
same,outcome,[5],inactive
same,outcome,[6],inactive
same,outcome,[7],inactive
same,AC50,[8],0.168 µM (active)
same,outcome,[8],inactive
CN(C)[C@@H]1C(=O)C(C(N)=O)=C(O)[C@@]2(O)C(=O)C3=C(O)c4c(O)cccc4[C@@](C)(O)[C@H]3C[C@@H]12,AC50,[9],23.3 µM (active)
same,outcome,[10],inactive
same,outcome,[11],inactive
Nc1ccc(Oc2ccc(N)cc2)cc1,AC50,SERPINA7 (gene 6906),25.3 µM (active)
Brc1ccc(Oc2ccccc2)cc1,AC50,SERPINA7 (gene 6906),45.4 µM (active)
CC(C)(O)c1cnn2c(-c3ccc(F)c(-c4c(F)cccc4C#N)c3)cnc2n1,outcome,[1],inactive
same,outcome,[2],inactive
same,AC50,SRD5A2 (gene 6716),13.5 µM (active)
Nc1ccc(N=Nc2ccccc2)cc1,AC50,[1],23.8 µM (active)
same,outcome,[2],inactive
same,AC50,SRD5A2 (gene 6716),50 µM (active)
same,AC50,SERPINA7 (gene 6906),20.9 µM (active)
CCC[CH2][Sn]([Cl])([CH2]CCC)[CH2]CCC,AC50,[9],0.163 µM (active)
same,AC50,[1],4.88 µM (active)
same,AC50,[2],4.25 µM (active)
same,AC50,SRD5A2 (gene 6716),16.8 µM (active)
same,AC50,[12],0.637 µM (active)
same,AC50,[10],0.257 µM (active)
same,AC50,[11],0.183 µM (active)
CCCCCOC(=O)c1ccccc1C(=O)OCCCCC,AC50,SERPINA7 (gene 6906),7.46 µM (active)
[O-][Cl+]O,AC50,[9],24 µM (active)
same,outcome,[12],inactive
same,outcome,[10],inactive
same,outcome,[11],inactive
Cc1cc(N=Nc2ccccc2C)ccc1N,AC50,[1],40.6 µM (active)
same,AC50,[2],38.4 µM (active)
same,AC50,SRD5A2 (gene 6716),50 µM (active)
same,AC50,SERPINA7 (gene 6906),4.38 µM (active)
COc1cc(C=O)cc2c1[C@H](COC(N)=O)[C@]1(OC(C)=O)ON2C[C@H]2[C@@H]1N2C(C)=O,outcome,[1],inactive
same,outcome,[2],inactive
same,outcome,SRD5A2 (gene 6716),inactive
CCCCCCCCn1sccc1=O,AC50,[1],72.7 µM (active)
same,AC50,[2],73.2 µM (active)
same,AC50,SRD5A2 (gene 6716),71.1 µM (active)
same,outcome,[13],inactive
Oc1ccc2ccc3cccc4ccc1c2c34,outcome,[3],inactive
same,outcome,[5],inactive
same,outcome,[7],inactive
same,outcome,[8],inactive
CC(C)COC(=O)c1ccccc1C(=O)OCC(C)C,outcome,[9],inactive
same,outcome,[10],inactive
same,outcome,[11],inactive
same,AC50,SERPINA7 (gene 6906),16.1 µM (active)
c1ccc2c(c1)-c1cccc3cccc-2c13,outcome,[1],inactive
same,outcome,[2],inactive
same,outcome,SRD5A2 (gene 6716),inactive
Clc1ccc(Cl)c(Cl)c1,outcome,[6],inactive
Nc1cc(Cl)cc(C(=O)O)c1Cl,outcome,SERPINA7 (gene 6906),inactive
Nc1ccc([N+](=O)[O-])cc1,AC50,SERPINA7 (gene 6906),41.4 µM (active)
[Cl-].[Cl-].[Hg+2],AC50,[1],74.8 µM (active)
same,AC50,[2],73.3 µM (active)
same,AC50,SRD5A2 (gene 6716),75.4 µM (active)
same,AC50,SERPINA7 (gene 6906),27.6 µM (active)
OCCOCCO,outcome,[12],inactive
O=C(Nc1ccccc1)c1ccccc1I,AC50,SERPINA7 (gene 6906),15.7 µM (active)
COP(=S)(OC)SCN1C(=O)c2ccccc2C1=O,AC50,[9],92.2 µM (active)
same,outcome,[12],inactive
same,AC50,[10],80.7 µM (active)
same,AC50,[11],83.8 µM (active)
same,AC50,SERPINA7 (gene 6906),37.5 µM (active)
ClC1=C(Cl)[C@]2(Cl)[C@H]3[C@H]([C@@H]4C=C[C@H]3C4)[C@@]1(Cl)C2(Cl)Cl,outcome,[13],inactive
Clc1ccc(C(c2ccc(Cl)cc2)C(Cl)(Cl)Cl)cc1,AC50,IYD (gene 389434),35.2 µM (active)
same,outcome,[13],inactive
CS(=O)(=O)NC(=O)c1cc(Oc2ccc(C(F)(F)F)cc2Cl)ccc1[N+](=O)[O-],AC50,SERPINA7 (gene 6906),16.1 µM (active)
CCCCOC(=O)c1ccccc1C(=O)OCc1ccccc1,outcome,[9],inactive
same,outcome,[12],inactive
same,outcome,[10],inactive
same,outcome,[11],inactive
same,AC50,SERPINA7 (gene 6906),2.23 µM (active)
COC(=O)Nc1nc2ccccc2[nH]1,outcome,[9],inactive
same,outcome,[12],inactive
same,outcome,[10],inactive
same,outcome,[11],inactive
C[C@]12C=CC3=C4CCC(=O)C=C4CC[C@H]3[C@@H]1CC[C@@H]2O,outcome,[1],inactive
same,outcome,[2],inactive
same,outcome,SRD5A2 (gene 6716),inactive
CNC(=O)Oc1cccc2c1OC(C)(C)C2,AC50,[9],49.6 µM (active)
same,outcome,[12],inactive
same,outcome,[10],inactive
same,outcome,[11],inactive
CC(C)(C)C(O)(CCc1ccc(Cl)cc1)Cn1cncn1 (stereo not drawn),outcome,[13],inactive
same,outcome,[12],inactive
same,AC50,SERPINA7 (gene 6906),26.9 µM (active)
same,outcome,[14],inactive
same,AC50,[15],2 µM (active)
O=[N+]([O-])c1ccc(Oc2ccc(Cl)cc2Cl)cc1,AC50,SERPINA7 (gene 6906),5.39 µM (active)
same,outcome,[14],inactive
same,outcome,[15],inactive
same,outcome,[16],inactive
O=P(OCCCl)(OCCCl)OCCCl,outcome,[3],inactive
same,outcome,[12],inactive
same,outcome,[5],inactive
same,outcome,[6],inactive
same,outcome,[7],inactive
c1ccc(N=Nc2ccccc2)cc1,outcome,[13],inactive
same,AC50,SERPINA7 (gene 6906),50 µM (active)
